Compound activity: PubChem BioAssay, several laboratories
Sampled rows, rich in hits. Any-hit rate of the full collection: about 1.5%.
cardiac RTF act = cardiac RTF calcium sensitization; P19429+P45379; IANBD-labeled TnC RTF fluorescence at EC20 calcium; 0% EC20 calcium, 100% full calcium; activation, % at 7.2 µM; 340,000 compounds, 0.24% hits;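 active = activation above the mean over all tested compounds plus 3 SD, cut at about 30% in these data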;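 note: rise in fluorescence read as greater calcium sensitivity of cardiac thin filaments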
CRFR2-BP antag = blocks CRF-induced signaling of the CRF-BP/CRF-R2 complex; HEK293 CRF-R2/CRF-BP, CRF-induced calcium fluorescence; inhibition, % at 11.8 µM; 350,000 compounds, 0.59% hits;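 active = inhibition of the ligand-induced calcium signal above about 50% at the single tested concentration, limit read from the data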
Cardiac RTF inh = cardiac RTF calcium desensitization; 340,000 compounds, 0.12% hits; AID 493244; IANBD-labeled cardiac RTF, Ca2+ fluorescence; inhibition, % at 7.15 µM; P19429+P45379;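 active = inhibition above the mean inhibition of all tested compounds plus 3 SD, cut at about 17% in these data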;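 note: assay run at fixed EC70 calcium of 1.6 mM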
CRFR2-BP ag = agonists of human CRF-binding protein/CRF-R2 receptor complex; HEK293 CRF-R2/CRF-BP, calcium dye fluorescence (FLIPR); percent of saturating CRF peptide response; activation, % at 13.2 µM; 350,000 compounds, 0.46% hits; AID 588473;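 active = activation of at least 50%, plus an integration ratio under a set limit after plate pattern correction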
IDE cell inh = inhibits human insulin-degrading enzyme in HEK cells; P14735; FAbetaB cleavage, fluorescence polarization; inhibition, % at 5.59 µM; 320,000 compounds, 0.41% hits;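 active = percent inhibition above the average of all tested compounds plus 3 SD, set per screening campaign, cut at about 16% in these data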;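 note: IDE supplied by intact live HEK cells; FP after avidin binding of uncleaved biotin substrate so inhibition keeps polarization high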
Target sequence (P14735 whole entry, looked up): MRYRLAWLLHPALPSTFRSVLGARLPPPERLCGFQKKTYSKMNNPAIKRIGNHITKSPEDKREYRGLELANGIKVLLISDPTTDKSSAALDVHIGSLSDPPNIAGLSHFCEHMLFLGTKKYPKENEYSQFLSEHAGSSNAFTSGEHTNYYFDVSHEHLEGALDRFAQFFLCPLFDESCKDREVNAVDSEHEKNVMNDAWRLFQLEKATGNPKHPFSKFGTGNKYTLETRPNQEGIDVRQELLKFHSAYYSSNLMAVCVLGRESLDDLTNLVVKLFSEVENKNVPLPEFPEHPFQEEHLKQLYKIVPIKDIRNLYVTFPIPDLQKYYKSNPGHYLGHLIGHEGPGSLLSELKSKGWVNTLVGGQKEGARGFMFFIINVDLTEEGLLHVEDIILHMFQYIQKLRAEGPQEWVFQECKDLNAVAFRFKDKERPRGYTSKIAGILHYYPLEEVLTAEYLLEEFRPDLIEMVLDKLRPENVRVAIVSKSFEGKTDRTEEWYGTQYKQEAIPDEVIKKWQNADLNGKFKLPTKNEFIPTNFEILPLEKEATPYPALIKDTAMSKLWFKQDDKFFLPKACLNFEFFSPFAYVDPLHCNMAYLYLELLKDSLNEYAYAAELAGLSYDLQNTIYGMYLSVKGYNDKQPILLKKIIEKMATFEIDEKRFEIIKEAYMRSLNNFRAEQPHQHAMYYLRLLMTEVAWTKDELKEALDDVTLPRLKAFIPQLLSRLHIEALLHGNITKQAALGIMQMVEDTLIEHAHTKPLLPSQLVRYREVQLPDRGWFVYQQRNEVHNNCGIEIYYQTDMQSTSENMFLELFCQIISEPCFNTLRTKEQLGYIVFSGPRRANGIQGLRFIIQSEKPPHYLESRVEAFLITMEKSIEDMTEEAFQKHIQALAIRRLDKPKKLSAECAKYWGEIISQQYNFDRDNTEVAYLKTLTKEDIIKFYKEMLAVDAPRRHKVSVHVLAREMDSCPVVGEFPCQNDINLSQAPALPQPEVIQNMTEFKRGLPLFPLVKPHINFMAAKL
IDE act = boosts human insulin-degrading enzyme activity in HEK cells; P14735; activation, % at 5.96 µM; FAbeta-B cleavage, fluorescence polarization; 0% vehicle, 100% cell-free pure enzyme wells; 340,000 compounds, 0.073% hits;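 active = activation above the mean of all tested compounds plus 3 SD, set per screening campaign, cut at about 17% in these data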
Large screens that a line does not name were inactive.

CCCN1C(=S)c2ccccc2C1c1ccccc1 (stereo unspecified)	none
CC(=O)NC(Cc1cccc(C)c1)C(=O)NC1CCN(c2ncccc2[N+](=O)[O-])CC1 (stereo unspecified)	CRFR2-BP antag 57
O=C(NC(=S)Nc1ncc(Br)cc1Br)c1ccccc1	none
O=C(Nc1cc(S(=O)(=O)N2CCCCC2)ccc1Cl)c1ccccc1NS(=O)(=O)c1ccc(F)cc1	CRFR2-BP antag 107.7
COc1ccc(NCC(O)COc2ccc(C(C)(C)C)cc2)cc1 (stereo unspecified)	IDE act 21.6
COc1ccc(C(=O)NCc2ccc3c(c2)CCO3)cc1	none
CC(C)=C1C2CCC1C(C(=O)Nc1sc(C)c(-c3ccc(C(C)C)cc3)c1C(N)=O)C2C(=O)O (stereo unspecified)	CRFR2-BP antag 109, CRFR2-BP ag 78
CCOC(=O)C(NC(=O)c1cccnc1)(Nc1cccc(C)n1)C(F)(F)F (stereo unspecified)	none
COc1ccc(Cl)cc1NC(=S)NCCC(c1ccccc1)c1ccccc1	none
Cc1ccc2nc(/C(C#N)=C\c3ccc([N+](=O)[O-])o3)[nH]c2c1	CRFR2-BP ag 55
COc1ccc(/C(C)=N\O)cc1OC	none
Cc1ccc(N=CC2=C(O)CC(c3ccc(Cl)cc3)CC2=O)cc1 (stereo unspecified)	none
C/C(Cc1nnn(-c2cc(C)on2)n1)=N\O	none (no result: cardiac RTF act, Cardiac RTF inh, IDE act)
O=S(=O)(c1cccc(NC(=S)N2CCN(c3ccccc3F)CC2)c1)C(F)F	none
Cc1c(C(=O)Nc2cccc([N+](=O)[O-])c2)sc2ncn(CC(=O)N3CCOCC3)c(=O)c12	CRFR2-BP antag 86.8
O=C(Nc1ccc(-c2nc3ccccc3o2)cc1)c1ccc2c(c1)OCO2	IDE act 17.8
CCOc1ccc(S(=O)(=O)N2CN(c3cccc(C(C)=O)c3)c3nc4ccccc4nc32)cc1	CRFR2-BP antag 51.7
O=C(NCc1ccc(OC(F)(F)F)cc1)c1cccc2c1C(=O)c1ccc(N3CCCCC3)cc1S2(=O)=O	CRFR2-BP ag 68
COC(=O)c1ccccc1S(=O)c1snnc1C (stereo unspecified)	none
COc1ccc(C(=O)NCCS(=O)(=O)N(C)C2CCCCC2)cc1	CRFR2-BP antag 51
Cc1cc2c(nc1C)CCCN2C[C@@H](C)O/N=C1/[C@H]2CCn3c(=O)n(-c4ccccc4)c(=O)n3[C@H]2[C@H](O)[C@@H]2O[C@H]12	none (no result: cardiac RTF act, Cardiac RTF inh, IDE act)
COc1ccc(NC(=O)Cn2nc(C(=O)O)c3ccccc3c2=O)cc1Cl	none
Cc1csc(NC(=O)Cc2ccc(Br)cc2)n1	CRFR2-BP antag 62.7
O=C1CCCc2cc3c(ccc4ccccc43)cc21	none (no result: IDE cell inh)
COc1ccc2c(CC#N)c[nH]c2c1	CRFR2-BP ag 78.4
CC(=O)C1=C(N2CCCCC2)CCC1=O	none
N#CCC(=O)Nc1ccc(C(=O)OCC(=O)NNC(=O)c2cccs2)cc1	CRFR2-BP antag 55
O=c1c(Cl)c(NCc2ccco2)cnn1C12CC3CC(CC(C3)C1)C2	none
COc1ccc(/C=C2\SC(=O)N(CCC(=O)N3CCN(C)CC3)C2=O)cc1	cardiac RTF act 54
NC(=O)Cn1cc(/C=N\NS(=O)(=O)c2ccc(Cl)cc2)c2ccccc21	IDE act 24
O=C(CSCc1ccccc1Br)NNC(=S)NCc1ccco1	CRFR2-BP antag 77
Cc1cccc(C)c1N(C(=O)c1ccco1)C(C(=O)NC1CCCC1)c1ccncc1 (stereo unspecified)	none
O=C1/C(=C/c2ccc(O)c(O)c2)SC(=S)N1Nc1ccccc1	none (no result: IDE cell inh)
O=C(O)c1ccc(N=NNc2cccc([N+](=O)[O-])c2)cc1	none
O=C(O)CCC(=O)OCCN(Cc1ccc(Oc2ccc([N+](=O)[O-])cc2)cc1)C(=O)C(Cl)Cl	none (no result: IDE cell inh)
Cn1c(SCC(=O)O)nnc1-c1ccc2ncccc2c1	none (no result: cardiac RTF act, CRFR2-BP antag, Cardiac RTF inh, CRFR2-BP ag, IDE act)
C=CCn1c(C)cc(C(=O)CSc2nnc(Cc3ccccc3)o2)c1C	CRFR2-BP antag 56.0
Cc1ccc(S(=O)(=O)N/N=C\c2cn(CC(N)=O)c3ccccc23)cc1C	none
CCC(/C=C1\Oc2ccc(OC)cc2N1C)=C\c1sc2ccccc2[n+]1CCCS(=O)(=O)[O-]	cardiac RTF act 77 (no result: IDE cell inh)
Cc1ccc(S(=O)(=O)/N=C2\C=C(Nc3cccc(C(=O)O)c3)C(=O)c3ccccc32)cc1	none
COc1ccc(/C(O)=C/c2nc3ccccc3n(-c3ccccc3)c2=O)cc1	CRFR2-BP ag 132.3
CCN(CC)c1ccc2c(c1)oc(=O)c1c(Cl)cc(=O)oc12	cardiac RTF act 200, CRFR2-BP ag 223
CC(C)(C)C(=O)Nc1cc(NC(=O)C(C)(C)C)cc(C(=O)NNC(=O)c2ccncc2)c1	none
CCOC(=O)c1c(NC(=O)CC2Nc3ccccc3NC2=O)sc(C)c1C (stereo unspecified)	none
NC(=O)c1cnn(-c2ccc3ccccc3c2)c1N	none
COc1ccc(/C=N\NC(=O)c2ccc(-c3ccccc3)cc2)c(OC)c1OC	none (no result: IDE cell inh)
O=[N+]([O-])c1ccc2[nH]c(=S)sc2c1	CRFR2-BP antag 58.5 (no result: IDE cell inh)
COC(=O)c1ccccc1NC(=O)c1nc(S(=O)(=O)Cc2ccccc2)ncc1Cl	CRFR2-BP antag 54.3
CSCCC(NC(=O)c1ccco1)C(=O)OCc1cc([N+](=O)[O-])cc2c1OCOC2 (stereo unspecified)	CRFR2-BP ag 56
CCCNC(=O)C(Cc1ccc(I)cc1)NC(=O)C1CC1 (stereo unspecified)	none
O=c1oc2c(CN3CCN(CCO)CC3)c(O)ccc2cc1-c1ccccn1	CRFR2-BP ag 71
CC12CCC3C(CCC4CC(O)CCC43C)C1CC(O)C2 (stereo unspecified)	none (no result: IDE cell inh)
COc1cccc(NC(=S)NC(Cc2ccccc2)c2ccccc2)c1 (stereo unspecified)	CRFR2-BP antag 84 (no result: cardiac RTF act, Cardiac RTF inh, IDE cell inh, IDE act)
Cn1c2ccccc2c(=O)c2c(=O)n(C3CCCCC3)c(-c3ccco3)nc21	CRFR2-BP ag 99.4
CCOc1ncnc2c1[nH]c1ccccc12	IDE cell inh 18.3
Cc1[nH]c(=O)[nH]c1C(=O)CCCCC(=O)O	IDE act 39
C=C1CCN([C@@H](C)C(=O)NCCCCCC)S(=O)(=O)c2ccccc21	none
COc1cc2c(=O)n(CCC(=O)NCC3CCCO3)c(=O)n(CC(=O)c3ccc(Cl)cc3)c2cc1OC (stereo unspecified)	none
CCOC(=O)C(NCc1ccccn1)(NC(=O)c1cccnc1)C(F)(F)F (stereo unspecified)	CRFR2-BP antag 61
COC(=O)C(F)(F)Sc1c(C)[nH]c2ccccc12	CRFR2-BP antag 51.8
CCCCCC(=O)Nc1cc(S(=O)(=O)O)cc2cc(S(=O)(=O)O)cc(O)c12	Cardiac RTF inh 67.3 (no result: IDE cell inh)
COc1ccc(-n2c(O)c(/C=N/NS(=O)(=O)c3ccc(C)c([N+](=O)[O-])c3)c3ccccc3c2=O)cc1OC	cardiac RTF act 127.5
Cc1ccc2nc(SCC(=O)N3CCN(c4ccccc4)CC3)[nH]c2c1	none
COc1ccc(C(=O)Cn2cnc3ccccc3c2=O)c(OC)c1	CRFR2-BP ag 54 (no result: IDE cell inh)
COc1cccc(OCC(O)CN2CCc3ccccc3C2)c1 (stereo unspecified)	none
